Experiment [1] can be described thus: Nuclear factor erythroid 2-related factor 2/antioxidant responsive element (Nrf2/ARE) small molecule agonists: qHTS cell viability counter screen in human keratinocytes (AID 1919968; active = well fitted curve in the direction sought with a large enough effect in the repeat runs; an effect the other way counts as inactive or inconclusive; note: nearly all actives have a fitted effect of over 55% in size; note: potency is the fitted concentration of half-maximal effect). The method in brief:
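Parallel cytotoxicity read: KeratinoSens HaCaT cells, compound treatment 23 h, viability by CellTiter-Fluor fluorescence 1 h post-reagent.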

Experiment [2] in a line: Nuclear factor erythroid 2-related factor 2/antioxidant responsive element (Nrf2/ARE) small molecule agonists: luciferase reporter gene qHTS assay in human keratinocytes (AID 1919969). Note: nearly all actives have a fitted effect of over 35% in size. Note: potency is the fitted concentration of half-maximal effect. Background: Reporter assays use an easily measured gene product as a stand-in for the process of interest.
The target in experiment [3] is Gonadotropin-releasing hormone receptor (Homo sapiens) (UniProt P30968). Nature of the experiment: Human gonadotropin-releasing hormone receptor (GnRHR) small molecule agonists, calcium flux assay in GnRHR-HEK293 cells (AID 1920063). Note: nearly all actives have a fitted effect of over 35% in size. The method in brief: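 Calcium flux, agonist mode, human GnRHR stably integrated in HEK293; dye 1 h at 37 C before compound; Ex/Em=480/540 kinetic read, 3 min; 15 concentrations, triplicate.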
In general terms: Calcium flux is commonly read through the fluorescence of an indicator in the cells.

The target in experiment [4] is KiSS-1 receptor (Homo sapiens) (UniProt Q969F8). Nature of the experiment: Human kisspeptin (KISS1R) small molecule agonists, calcium flux assay in KISS1R-HEK293 cells (AID 1920064; active = well fitted curve in the direction sought with a large enough effect in the repeat runs; an effect the other way counts as inactive or inconclusive). The method in brief: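 Triplicate 15-concentration series were applied to dye-loaded human KISS1R HEK293 cells, and agonist-evoked calcium fluorescence was captured for 3 min.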
The nature of experiment [5]: G protein-coupled receptor (GPCR) small molecule agonists, calcium flux assay: HEK293 wild type cell line counter screen (AID 1920065). The method in brief:
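Non-specific calcium responders were flagged by adding DMSO-dissolved compounds to dye-loaded cells and reading 480/540 nm fluorescence each second for 3 min; ATP served as positive control.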

Experiment [6] can be described thus: p53 small molecule agonists, cell-based qHTS assay with human liver microsomes (AID 1963577).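 Note: p53 response element beta-lactamase reporter cells with liver microsomes plus NADPH.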 The method in brief:
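Compounds act here after metabolic activation: human liver microsomes and NADPH, both at 0.5 mg/mL final, were co-added to p53RE-bla cells. Incubation ran 16 h at 37 C, followed by LiveBLAzer detection.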
In general terms: Quantitative high-throughput screening tests each substance at several concentrations.

Experiment [7] is described as follows: p53 small molecule agonists, cell-based qHTS assay with rat liver microsomes: qHTS cell viability counter screen (AID 1963580). Note: nearly all actives have a fitted effect of over 45% in size. The method in brief:
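Counter screen for cytotoxicity under metabolic activation: rat liver microsomes and NADPH, 0.5 mg/mL final each, added with compounds to p53RE-bla HCT-116 cells; 16 h at 37 C, then ATP luminescence read.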

The target of experiment [8] is 5-hydroxytryptamine receptor 2A (Homo sapiens) (UniProt P28223). Nature of the experiment: 5-hydroxytryptamine receptor 2A (HTR2A) small molecule antagonists, cell-based qHTS assay (AID 1963586). Note: nearly all actives have a fitted effect of over 45% in size. An outline of the steps: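 CHO cells stably expressing human HTR2A were plated for 18 h at 37 C, then loaded with calcium dye for 1 h. Compounds were preincubated 5 min at room temperature before DOI (4 nM solution) was added. Kinetic fluorescence was read for 3 min.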

For experiment [9] the target is unchanged. Nature of the experiment: 5-hydroxytryptamine receptor 2A (HTR2A) small molecule agonists, cell-based qHTS assay (AID 1963587). Note: nearly all actives have a fitted effect of over 30% in size. Note: potency is the fitted concentration of half-maximal effect. The method in brief: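 HTR2A-CHO cells, plated 18 h at 37 C/5% CO2, dye-loaded 1 h at 37 C; compounds in DMSO added by pin tool (agonist mode). Intracellular calcium flux read as kinetic fluorescence on FDSS over 2 min at 1 s intervals.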

The target of experiment [10] is Muscarinic acetylcholine receptor M1 (Homo sapiens) (UniProt P11229). Nature of the experiment: Cholinergic receptor muscarinic 1 (CHRM1) small molecule antagonists, cell-based qHTS assay (AID 1963588). Note: nearly all actives have a fitted effect of over 40% in size. Note: potency is the fitted concentration of half-maximal effect. An outline of the steps:
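Compounds were tested at 15 concentrations in three independent runs. Dye-loaded CHRM1-CHO cells were exposed 5 min at room temperature before stimulation by acetylcholine added at 50nM. Intracellular calcium was read kinetically on FDSS for 3 min.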

The target is the same in experiment [11]. Nature of the experiment: Cholinergic receptor muscarinic 1 (CHRM1) small molecule agonists, cell-based qHTS assay (AID 1963589). Note: nearly all actives have a fitted effect of over 35% in size. An outline of the steps:
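qHTS, 15-point titration, 3 independent runs: compounds pin-transferred onto dye-loaded CHRM1-CHO cells (human M1), calcium fluorescence followed every second to detect agonism.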

Experiment [12] is described as follows: cAMP Responsive Elements (CRE) small molecule agonists, cell-based qHTS assay (AID 1963590). An outline of the steps:
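Quantitative HTS for CRE agonists: HEK 293T CRE-bla cells, overnight plating, 3 h compound incubation at 37 C/5% CO2, then 2 h room-temperature LiveBLAzer B/G FRET substrate loading.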

Experiment [13] in a line: cAMP Responsive Elements (CRE) small molecule antagonists, cell-based qHTS assay (AID 1963591; active = well fitted inhibition curve with a large enough effect in the signal ratio in the repeat runs, not every such curve was filed as active; the % refers to the signal ratio; note: potency is the fitted concentration of half-maximal effect). The method in brief: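 Fluorescence intensity from cleaved LiveBLAzer B/G substrate (2 h, room temperature) quantified CRE-bla activity in HEK 293T cells exposed 3 h to compound with 0.25 uM final NKH477.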
Experiment [14] has as its target Beta-2 adrenergic receptor (Homo sapiens) (UniProt P07550). Nature of the experiment: Adrenergic beta2 receptor (ADRB2) small molecule antagonists, cell-based qHTS assay (AID 1963592). Note: series mostly up to about 92 µM; nearly all actives have a fitted effect of over 50% in size. An outline of the steps:
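Assay format: CHO-ADRB2 cells, 18-20hr seeding at 37C/5% CO2, then compound plus 1nM isoproterenol agonist mix for 0.5hr RT. Homogeneous time-resolved fluorescence cAMP detection after 1hr, expressed as 665/615 nm ratio.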

Experiment [15] has the same target. Nature of the experiment: Adrenergic beta2 receptor (ADRB2) small molecule agonists, cell-based qHTS assay (AID 1963593).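 Note: CHO cells stably overexpressing human ADRB2.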 An outline of the steps:
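CHO cells stably over-expressing ADRB2 were plated overnight at 37C, then dosed with compounds plus a stimulation mix containing 100uM IBMX and 25uM Ro-20-1724 for 0.5hr at room temperature. cAMP was measured by HTRF competition, 1hr.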

Experiment [16] concerns the target D(2) dopamine receptor (Homo sapiens) (UniProt P14416). Nature of the experiment: Dopamine D2 receptor (DRD2) small molecule agonists, cell-based qHTS assay (AID 1963594). Note: nearly all actives have a fitted effect of over 35% in size. The method in brief:
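HEK293 cells stably expressing DRD2 were cultured 24 h at 37 C, then given Ro20-1724 (0.1 mM final) and compounds for 10 min at room temperature. NKH477 (200nM) was then added for 30 min. cAMP was read by HTRF.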

The target is the same in experiment [17]. Nature of the experiment: Dopamine D2 receptor (DRD2) small molecule antagonists, cell-based qHTS assay (AID 1963595; active = well fitted inhibition curve with a large enough effect in the signal ratio in the repeat runs, with a control signal flat; the % refers to the signal ratio). An outline of the steps:
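Stable D2 receptor HEK293 line, 24 h after seeding. Compound preincubated 10 min, then quinpirole (12 nM) with forskolin analogue NKH477 (200 nM), 30 min, room temperature. Detection by time-resolved FRET of cAMP.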

Experiment [18] in a line: p53 small molecule agonists, cell-based qHTS assay with rat liver microsomes (AID 1963578). The method in brief:
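Read-out is beta-lactamase reporter fluorescence (LiveBLAzer, 2 h, room temperature, dark) in p53RE-bla cells treated 16 h at 37 C with compound, rat liver microsomes and NADPH, both 0.5 mg/mL final.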

Experiment [19] is described as follows: p53 small molecule agonists, cell-based qHTS assay: qHTS cell viability counter screen (AID 1963581). Note: nearly all actives have a fitted effect of over 45% in size. An outline of the steps: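 Multiplexed with the reporter read, a CellTiter-Glo step (30 min, room temperature) gauges ATP-based viability of HCT-116 p53RE-bla cells after 16 h compound incubation at 37 C.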
Experiment [20] is described as follows: p53 small molecule agonists, cell-based qHTS assay (AID 1963582; active = well fitted activation curve with a large enough effect in the signal ratio in the repeat runs, not every such curve was filed as active; the % refers to the signal ratio). The method in brief: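 Beta-lactamase reporter cells (p53RE-bla) treated with compounds for 16 h at 37 C; FRET substrate, 2 h, room temperature; fluorescence intensity.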

A number with no mark means an inactive call. Records with an inconclusive call do not appear. Active and inactive are the calls of the source. Unless noted, calls come from the whole dose curve.
% is set by controls: 0 for no effect and ±100 for the full control effect.

Chain of Muscarinic acetylcholine receptor M1 (Homo sapiens) (P11229 whole entry, looked up): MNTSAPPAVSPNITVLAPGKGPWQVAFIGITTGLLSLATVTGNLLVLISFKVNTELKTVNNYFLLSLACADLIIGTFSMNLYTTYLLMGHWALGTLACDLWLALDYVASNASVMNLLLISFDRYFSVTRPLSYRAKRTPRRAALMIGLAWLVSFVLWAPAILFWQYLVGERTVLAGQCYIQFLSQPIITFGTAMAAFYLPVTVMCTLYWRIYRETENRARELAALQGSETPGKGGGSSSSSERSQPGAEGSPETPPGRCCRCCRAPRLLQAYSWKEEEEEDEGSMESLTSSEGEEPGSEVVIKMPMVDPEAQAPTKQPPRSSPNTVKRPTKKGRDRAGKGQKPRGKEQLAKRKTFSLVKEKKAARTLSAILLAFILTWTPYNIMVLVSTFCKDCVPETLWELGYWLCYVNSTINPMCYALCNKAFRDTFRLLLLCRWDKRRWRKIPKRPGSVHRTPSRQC
Chain of 5-hydroxytryptamine receptor 2A (Homo sapiens) (P28223 whole entry, looked up): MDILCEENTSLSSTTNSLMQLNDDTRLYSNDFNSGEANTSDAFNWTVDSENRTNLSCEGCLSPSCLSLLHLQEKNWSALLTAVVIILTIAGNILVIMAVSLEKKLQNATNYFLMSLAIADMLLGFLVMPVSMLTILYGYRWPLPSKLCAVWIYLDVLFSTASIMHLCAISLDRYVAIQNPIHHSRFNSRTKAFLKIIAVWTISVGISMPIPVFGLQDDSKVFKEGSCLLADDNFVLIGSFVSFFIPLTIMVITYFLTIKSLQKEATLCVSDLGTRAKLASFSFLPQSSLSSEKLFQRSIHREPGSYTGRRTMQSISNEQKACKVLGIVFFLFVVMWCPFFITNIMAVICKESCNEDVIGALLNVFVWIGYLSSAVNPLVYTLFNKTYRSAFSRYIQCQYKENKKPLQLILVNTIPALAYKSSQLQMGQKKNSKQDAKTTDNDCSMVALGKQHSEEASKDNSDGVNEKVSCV
Chain of Gonadotropin-releasing hormone receptor (Homo sapiens) (P30968 whole entry, looked up): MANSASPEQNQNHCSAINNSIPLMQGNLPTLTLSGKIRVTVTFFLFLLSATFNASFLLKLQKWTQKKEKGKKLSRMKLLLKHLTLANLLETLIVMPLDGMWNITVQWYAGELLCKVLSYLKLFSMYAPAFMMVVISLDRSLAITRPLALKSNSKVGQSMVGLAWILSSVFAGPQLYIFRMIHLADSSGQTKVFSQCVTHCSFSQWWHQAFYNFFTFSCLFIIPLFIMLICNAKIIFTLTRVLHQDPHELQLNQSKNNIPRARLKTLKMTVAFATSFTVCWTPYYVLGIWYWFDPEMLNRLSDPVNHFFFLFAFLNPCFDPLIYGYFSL
Chain of Beta-2 adrenergic receptor (Homo sapiens) (P07550 whole entry, looked up): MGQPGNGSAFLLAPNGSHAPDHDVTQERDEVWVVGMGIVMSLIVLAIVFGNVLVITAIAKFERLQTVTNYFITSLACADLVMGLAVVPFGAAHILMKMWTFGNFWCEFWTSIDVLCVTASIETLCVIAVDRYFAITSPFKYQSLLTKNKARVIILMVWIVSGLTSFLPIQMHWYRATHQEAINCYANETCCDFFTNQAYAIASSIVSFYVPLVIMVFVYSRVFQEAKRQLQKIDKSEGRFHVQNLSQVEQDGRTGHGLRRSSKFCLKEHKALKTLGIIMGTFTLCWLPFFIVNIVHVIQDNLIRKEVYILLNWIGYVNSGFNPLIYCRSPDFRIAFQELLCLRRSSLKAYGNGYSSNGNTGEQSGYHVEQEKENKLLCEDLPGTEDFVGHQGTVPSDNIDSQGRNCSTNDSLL
Chain of D(2) dopamine receptor (Homo sapiens) (P14416 whole entry, looked up): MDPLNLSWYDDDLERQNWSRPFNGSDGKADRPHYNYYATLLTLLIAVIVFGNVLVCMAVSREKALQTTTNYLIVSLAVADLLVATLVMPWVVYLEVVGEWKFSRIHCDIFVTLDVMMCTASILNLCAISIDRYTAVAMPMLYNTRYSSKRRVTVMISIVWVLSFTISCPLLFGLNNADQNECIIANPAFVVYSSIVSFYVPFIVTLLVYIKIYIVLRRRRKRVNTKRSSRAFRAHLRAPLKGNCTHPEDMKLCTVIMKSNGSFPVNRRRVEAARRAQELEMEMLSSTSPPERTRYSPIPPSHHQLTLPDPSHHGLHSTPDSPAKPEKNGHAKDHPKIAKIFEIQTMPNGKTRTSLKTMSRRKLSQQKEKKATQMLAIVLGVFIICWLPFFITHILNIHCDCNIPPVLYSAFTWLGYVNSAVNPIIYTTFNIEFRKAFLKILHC
Chain of KiSS-1 receptor (Homo sapiens) (Q969F8 whole entry, looked up): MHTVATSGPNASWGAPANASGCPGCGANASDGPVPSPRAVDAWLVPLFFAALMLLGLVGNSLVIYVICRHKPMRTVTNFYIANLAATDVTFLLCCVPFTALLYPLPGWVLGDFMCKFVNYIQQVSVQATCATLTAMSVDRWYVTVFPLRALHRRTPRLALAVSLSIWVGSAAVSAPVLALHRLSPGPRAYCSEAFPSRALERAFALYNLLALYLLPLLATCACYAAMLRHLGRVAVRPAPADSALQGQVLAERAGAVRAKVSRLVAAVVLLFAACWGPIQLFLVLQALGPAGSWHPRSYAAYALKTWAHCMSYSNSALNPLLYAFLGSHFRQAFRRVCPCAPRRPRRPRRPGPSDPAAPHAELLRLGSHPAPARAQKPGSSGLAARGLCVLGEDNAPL

As to `CC(=O)O[C@@H]1CC2CCC1(C)C2(C)C` (stereo partly specified), the Potency entry in [1], in experiment [2], in experiment [3], in experiment [6], in experiment [7] and in [8] was “inactive” in each case. For the same compound, the Potency result in experiment [9], in [10], in experiment [11], in experiment [12], in experiment [13] and in experiment [14] was “inactive” in each case. In addition, the Potency entry in [15], in experiment [16] and in [17] was “inactive” in each case. In addition, the result in experiment [4] and in [5] was inactive.

As to `C[C@@H](CN1CC(=O)NC(=O)C1)N1CC(=O)NC(=O)C1`, the Potency entry in experiment [1], in [2], in [3], in [18], in experiment [7] and in [19] was “inactive” in each case. The Potency entry in experiment [20], in experiment [8], in experiment [9], in experiment [10], in [11] and in [12] was “inactive” in each case. Further, the Potency result in experiment [13], in experiment [14], in experiment [16] and in experiment [17] was “inactive” each time. The outcome in experiment [4] and in experiment [5] was inactive.

For the compound `CN(C)C(=O)Nc1ccc(Oc2ccc(Cl)cc2)cc1`, the Potency entry in experiment [1], in experiment [2], in experiment [3], in experiment [18], in experiment [7] and in experiment [19] was “inactive” throughout. Besides, the Potency entry in experiment [20], in experiment [8], in [9], in [10], in experiment [11] and in experiment [12] was “inactive” in each case. Also, the Potency entry in experiment [13], in [14], in experiment [16] and in experiment [17] was “inactive” in each case. The result in [4] and in experiment [5] was inactive.

On to `CCN(CC)CCNc1ccc(CNC=O)c2sc3ccc(OC)cc3c(=O)c12`, for which the Potency is 54.5 µM (active) in [1]; 24.3 µM (active) in experiment [2]; 3.89 µM (active) in experiment [9]; 10.6 µM (active) in experiment [10]; 21.7 µM (active) in [13]. Further, the Potency entry in experiment [3], in experiment [6], in [19], in [8], in experiment [11] and in experiment [15] was “inactive” each time. The Potency result in experiment [16] is “inactive”. The result in [4] and in experiment [5] was inactive.

Consider `CCCC1CCC(=O)O1` (stereo unspecified), for which the Potency result in experiment [1], in experiment [2], in experiment [3], in experiment [6], in experiment [7] and in experiment [20] was “inactive” each time. Also, the Potency entry in experiment [9], in experiment [10], in experiment [11], in [14] and in [15] was “inactive” throughout. Besides, the outcome in experiment [4] and in experiment [5] was inactive.

Consider `CCN(CC)CCSC(=O)C(c1ccccc1)c1ccccc1`, for which the Potency entry in experiment [1], in experiment [3], in [6], in experiment [7], in experiment [20] and in [11] was “inactive” in each case. Besides, the Potency entry in experiment [12], in experiment [14] and in [16] was “inactive” in each case. Also, the Potency in experiment [2] was 33.5 µM (active); in experiment [9], 3.38 µM (active); in experiment [10] it was 0.0103 µM (active). For the same compound, the result in [4] and in [5] was inactive.

Take `[O]=[Bi]`: the activity change, negative = cytotoxicity is 4.16% [at 8.39 µM] in experiment [1] and 5.64% [at 5.99 µM] in experiment [19]. The activity, positive = activation in [2] is 29.8% [at 8.39 µM]. Further, the activity change in experiment [3] was 0.29% [at 5.22 µM, active compounds read high]. The activation in experiment [4] was 0.437% [at 6.97 µM]; in experiment [5], 0.259% [at 5.23 µM]; in [6] it was -14.4% [at 5.99 µM]; in experiment [20], 6.59% [at 5.99 µM]; in [9], 0.438% [at 7.02 µM]; in experiment [11], 0.394% [at 6.97 µM]. The activation is -0.129% [at 8.39 µM] in experiment [12], 3.98% [at 8.39 µM] in experiment [15] and 0.151% [at 8.39 µM] in experiment [16]. In addition, the activity, negative = inhibition in experiment [8] was 2.38% [at 5.62 µM]. Further, the activity change, negative = inhibition in experiment [13] is -10.4% [at 8.39 µM]; in experiment [14], 6.45% [at 8.39 µM]; in experiment [17], -14.1% [at 8.38 µM].

In the case of `CN1CCN(CCCN2c3ccccc3Sc3ccc(Cl)cc32)CC1`, the Potency result in experiment [1], in experiment [2], in [3], in experiment [6], in experiment [19] and in experiment [20] was “inactive” throughout. For the same compound, the Potency result in experiment [15] and in experiment [16] was “inactive” in each case. Besides, the result in [4] and in [5] was inactive.

(Values after PubChem BioAssay (Tox21).)
